According to PubChem BioAssay (NCI):
About 83,000 compounds went through this panel and 20% of them were active in at least one assay; those are over-represented in the sample as a whole.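 The endpoint reported here, percent growth, reads 100 for growth as untreated, 0 for no net growth and -100 for all cells dead.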 Unmarked numbers belong to inactive results. The source made the active and inactive calls. The calls were made as follows: active = growth percent below 10; inactive = the rest.

What follows are compounds tested on HL-60(TB) leukemia (assay: NCI-60 one-dose screen, 48 h (100 = growth as untreated, 0 = no growth, -100 = all killed)). Conditions: 10 µM unless noted.

Point of comparison: CCN(CC)c1ccc(Nc2ccc(CC(=O)c3ccccc3)cc2)cc1, growth 97.9%. Against it:
- CC12OC(CC(O)C1O)n1c3ccccc3c3c4c(c5c6ccccc6n2c5c31)C(=O)N(CCN1CCCC1)C4=O (stereo not given) — lower, 18.3%
- COc1cc(C(=O)Oc2ccccc2OC(=O)c2cc(OC)c(OC)c(OC)c2)cc(OC)c1OC — higher, 110%
- CC1(O)OC(COc2ccc(Cl)cc2)COC1O (stereo not given) — higher, 105%
- CNS(=O)(=O)c1n[nH]nc1-c1cc(C(C)(C)C)c(O)c(C(C)(C)C)c1 — lower, 95%
- COc1cccc2ccc(CC(O)(c3ccccc3)c3ccccc3)nc12 — lower, 95.8%
- CNS(=O)(=O)Oc1ccc(-c2sc3cc(OS(=O)(=O)NC)ccc3c2C(=O)c2ccc(OCCN3CCCCC3)cc2)cc1 — lower, 94.8%
- CC(C)CSc1nc(NN)c(C#N)c(-c2ccc(F)cc2)n1 — lower, 94.4%
- Cc1ccc(N)c(O)c1 — higher, 128%
- CCN(CC)CCNc1ncnc2c1cnn2-c1ccc(Cl)cc1 — lower, 39.1%
- Cc1cc(N2CCN(CC(=O)Nc3ccc4c(ccn4C)c3)CC2)nc(N2CCCCCC2)n1 — lower, 74.7%
- O=C(Nc1ccncc1)C(=O)c1cn(S(=O)(=O)c2cc(Cl)cc(Cl)c2)c2ccccc12 — lower, 58.9%
- Nc1nc2ccccc2c2c(=O)c3ccc(Cl)cc3sc12 — lower, 92.1%
- Cc1c(Cl)cccc1NC(=O)CN1CCOCC1 — lower, 81.7%
- COc1ccc(C2=C(Br)C(=O)c3nc(C)ccc3C2=O)cc1 — lower, 66.2%
- COc1ccc2c(/C=C3/C(=O)NC(=S)NC3C)cc(=O)oc2c1 (stereo not given) — lower, 90.5%
- N#C/C(C(=O)c1ccccc1)=C1/C(=O)Nc2ccc(Br)cc21 — higher, 146%
- S=C=NP1(N=C=S)=NP(N=C=S)(N=C=S)=NP(N=C=S)(N=C=S)=NP(N=C=S)(N=C=S)=N1 (stereo not given) — lower, 60.7%
- COc1ccc(C2Nc3c(c(C(C)(C)C)nn3-c3ccccc3)C(=O)CS2)cc1 (stereo not given) — higher, 129%
- O=C(Cn1ccnc1)NC(c1ccccc1)c1ccccc1 — lower, 96.7%
- O=C1OC(c2ccccc2)=N/C1=C\c1ccc([N+](=O)[O-])cc1 — higher, 119%
- C/C(=N\O)[C@@H]1CC[C@]2(CO)CC[C@]3(C)[C@H](CC[C@@H]4[C@@]5(C)CCCNC(C)(C)[C@@H]5CC[C@]43C)[C@@H]12 — lower, 95.1%
- CS(=O)(=O)c1ccc(-c2nc3ccccc3n2CC(=O)N/N=C/c2ccccc2)cc1 — higher, 141%
- CN(C)c1ccc(/C=N/NC(=O)c2ccccc2Nc2cccc(C(F)(F)F)c2)cc1 — lower, 92.1%
- Cc1cccc(NC(=O)CSc2nc3ccccc3[nH]2)c1 — higher, 101%
- C[C@@H]1CC[C@@H]2[C@@H]1[C@H](OC(=O)/C=C/c1ccccc1)[C@]1(c3ccccc3)C[C@@H](NC(=O)CO)[C@@]2(C)O1 — lower, 97.7%
- Cc1ccc(NC(=S)NNC(=S)Nc2ccc(C)cc2)cc1 — lower, 44.7%
- Oc1[nH]c2ccc(Cl)cc2c1/C=c1/ccc2c(c1)N=C(c1cc(F)cc(F)c1)N=2 — lower, 70.1%
- COc1ccc(C2CC(=O)Oc3c(OC)c4c(c(OC)c32)OCO4)cc1 (stereo not given) — lower, 95.6%

For CCNCCNc1cc(-c2ccc(Cl)c(Cl)c2)c(C#N)c2nc3ccccc3n12, the growth was -62.3% (active).
In the case of Cc1ccccc1-n1nnc(C(=O)Nc2nc3ccc(F)cc3s2)c1C, the growth is reported as 1.12% (active).
In the case of O=C(COc1ccc(/C=C2\Oc3ccccc3C2=O)cc1)Nc1nccs1, the growth is reported as -36.2% (active).
With CCCCCCNCc1cc(C(C)(C)C)cc(CNCCCCCC)c1O the growth was -45.1% (active).
For Cc1ccc2c(n1)C(=O)C(Cl)=C(Nc1ccc(N3CCN(C)CC3)cc1)C2=O, the growth was -46.7% (active).
For COc1ccc(-c2cc(=O)[nH]c3c(OC)c4ccccc4c(OC)c23)cc1, the growth was -19.8% (active).
With CC1=C([Se]CC(OC(=O)[C@@H](CSSC(C)(C)C)NC(=O)C(C)(C)C)C(=O)NCCCCCC(=O)OCc2ccccc2)C(=O)c2ccccc2C1=O (stereo not given in full) the growth was -24.4% (active).
COc1cc2nc(N3CCCC3)nc(NCc3ccccc3)c2cc1OC was tested, and the growth was -47.8% (active).
With O=C(CCCCCCN1CC(=O)N2[C@H](c3ccc(Br)cc3)c3[nH]c4ccccc4c3C[C@@H]2C1=O)NO the growth was 5.8% (active).
In the case of CN(C)CCCOc1ccc(NC2=C(Cl)C(=O)C(Nc3ccc(OCCCN(C)C)cc3)=C(Cl)C2=O)cc1, the growth is reported as -39.9% (active).
NC1=C(/C(N)=N/O)C(c2ccccc2)c2ccc3ccccc3c2O1 (stereo not given) was tested, and the growth was -19% (active).
